Laboratory results reported in PubChem BioAssay AID1159580 (chemical genetic matrix, 2015).
Values joined by “and” are separate entries in the source; they are usually repeats but may differ in a detail not shown here. Equal entries are not always repeated. About 2,000 (36%) of roughly 5,500 compounds were called active. Not shown: some 18% with an inconclusive outcome. No stated cut-off is given here; in the data, active means normalized growth mostly below about 0.91 (no sharp cut-off); inconclusive means no clear call, values can overlap the other calls; inactive means mostly above about 0.92. Some of the results follow. *1 amine or outer side, *2 acyl side, *3 side chain or, on linkers, in order; H or OH if unused. Where a SMILES comes first, the peptide text is derived from it. Bridges are numbered along the chain shown (N, C = ends). [ ]: non-standard residue; d: D form. The star is where a group is joined. ξ: configuration not given here. ΔAla(E,3-NHCONH2) = NC(=O)N/C=C(/N)C(=O)O; X2 = NC1=NCCC(C(N[*:1])C(=O)[*:2])N1; ξβ3hOrn = NCCCC(N)CC(=O)*; Dap = NC[CH](N)C(=O)O

Test: chemical genetic growth profiling, strain panel (AID 1159580);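 further: tested at 20 µM; growth read once vehicle control cultures reached saturation at 30 °C; 1 = growth at the plate median or of vehicle wells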
Conditions: S. cerevisiae deletion strains, growth OD

Measured: normalized growth

NCCCC(N)CC(=O)NCC1NC(=O)C(CO)NC(=O)C(N)CNC(=O)C(C2CCN=C(N)N2)NC(=O)/C(=C\NC(N)=O)NC1=O (stereo not drawn) (H-[Dap]S[Dap](ξβ3hOrn)[ΔAla(E,3-NHCONH2)][X2]; lactam 1-C; configuration not given here)
inactive: locus YAL013W, strain DEP1, stronger effect = lower value 0.999 | locus YAL021C, strain ccr4, stronger effect = lower value 1.01 | locus YAL026C, strain drs2, stronger effect = lower value 0.994 | locus YAL030W, strain snc1, stronger effect = lower value 1.03 | locus YBL061C, strain skt5, stronger effect = lower value 1.02 | locus YBR009C, strain hhf1, stronger effect = lower value 0.975 | locus YBR021W, strain FUR4, stronger effect = lower value 0.997 | locus YBR023C, strain chs3, stronger effect = lower value 1.01 | locus YBR171W, strain sec66, stronger effect = lower value 1.02 | locus YBR229C, strain ROT2, stronger effect = lower value 1.01 | locus YBR231C, strain swc5, stronger effect = lower value 1.05 | locus YBR279W, strain paf1, stronger effect = lower value 1.01 | locus YCL011C, strain gbp2, stronger effect = lower value 0.984 | locus YCL016C, strain dcc1, stronger effect = lower value 0.989 | locus YCL029C, strain bik1, stronger effect = lower value 1.03 | locus YCL069W, strain vba3, stronger effect = lower value 1.01 | locus YCR088W, strain abp1, stronger effect = lower value 1.02 | locus YDL005C, strain med2, stronger effect = lower value 0.994 | locus YDL035C, strain GPR1, stronger effect = lower value 1.01 | locus YDL040C, strain nat1, stronger effect = lower value 1.01 | locus YDL074C, strain BRE1, stronger effect = lower value 1.02 | locus YDL101C, strain DUN1, stronger effect = lower value 1 | locus YDL185W, strain tfp1, stronger effect = lower value 1.03 | locus YDL192W, strain arf1, stronger effect = lower value 0.998 | locus YDR001C, strain nth1, stronger effect = lower value 0.999 | locus YDR069C, strain doa4, stronger effect = lower value 1.03 | locus YDR101C, strain arx1, stronger effect = lower value 1.02 | locus YDR137W, strain rgp1, stronger effect = lower value 0.991 | locus YDR159W, strain sac3, stronger effect = lower value 0.975 | locus YDR162C, strain NBP2, stronger effect = lower value 1.01 | locus YDR195W, strain ref2 1.05 | locus YDR297W, strain sur2, stronger effect = lower value 1.03 | locus YDR318W, strain mcm21, stronger effect = lower value 1.02 | locus YDR334W, strain swr1, stronger effect = lower value 1 | locus YDR335W, strain msn5, stronger effect = lower value 1.02 | locus YDR388W, stronger effect = lower value 1.01 | locus YDR392W, strain spt3, stronger effect = lower value 0.928 | locus YDR502C, strain sam2, stronger effect = lower value 1.01 | locus YEL003W, strain gim4, stronger effect = lower value 1.04 | locus YEL037C, strain rad23, stronger effect = lower value 1.02 | locus YEL061C, strain CIN8 (second series), stronger effect = lower value 1.02 | locus YEL061C, strain CIN8, stronger effect = lower value 0.997 | locus YER015W, strain faa2, stronger effect = lower value 1.01 | locus YER016W, strain bim1, stronger effect = lower value 0.993 | locus YER110C, stronger effect = lower value 1.02 | locus YER111C, strain swi4, stronger effect = lower value 0.999 | locus YER155C, strain BEM2 (second series), stronger effect = lower value 1 | locus YER155C, strain BEM2, stronger effect = lower value 1 | locus YER167W, strain BCK2, stronger effect = lower value 0.996 | locus YFR010W, strain ubp6, stronger effect = lower value 1.05 | locus YGL078C, strain dbp3, stronger effect = lower value 1.02 | locus YGL086W, strain mad1, stronger effect = lower value 0.997 | locus YGL167C, strain pmr1, stronger effect = lower value 1.02 | locus YGL173C, strain kem1, stronger effect = lower value 1.04 | locus YGL227W, strain vid30, stronger effect = lower value 1.01 | locus YGL240W, strain doc1, stronger effect = lower value 1.06 | locus YGL248W, strain PDE1, stronger effect = lower value 1.01 | locus YGL253W, strain hxk2, stronger effect = lower value 0.984 | locus YGR078C, strain PAC10, stronger effect = lower value 1.01 | locus YGR135W, strain pre9, stronger effect = lower value 1.04 | locus YGR229C, strain SMI1, stronger effect = lower value 1.02 | locus YGR252W, strain gcn5, stronger effect = lower value 0.993 | locus YHR013C, strain ard1, stronger effect = lower value 1.03 | locus YHR027C, strain rpn1, stronger effect = lower value 1.01 | locus YHR030C, strain SLT2, stronger effect = lower value 1 and 1.03 | locus YHR079C, strain IRE1 (second series), stronger effect = lower value 1.02 | locus YHR079C, strain IRE1, stronger effect = lower value 1.03 | locus YHR094C, strain hxt1, stronger effect = lower value 1.01 | locus YHR129C, strain ARP1, stronger effect = lower value 0.999 | locus YHR142W, strain chs7, stronger effect = lower value 1.01 | locus YHR200W, strain rpn10, stronger effect = lower value 1.02 | locus YIL066C, strain RNR3, stronger effect = lower value 1.01 | locus YIL073C, strain SPO22, stronger effect = lower value 1.08 | locus YIL125W, strain kgd1, stronger effect = lower value 1.01 | locus YIR030C, strain dcg1, stronger effect = lower value 1.01 | locus YJL092W, strain hpr5, stronger effect = lower value 1.03 | locus YJL095W, strain BCK1 (second series), stronger effect = lower value 1.03 | locus YJL095W, strain BCK1, stronger effect = lower value 1.01 and 1.04 | locus YJL115W, strain asf1, stronger effect = lower value 1.02 | locus YJL129C, strain trk1, stronger effect = lower value 1.01 | locus YJL134W, strain LCB3, stronger effect = lower value 1.01 | locus YJL154C, strain vps35, stronger effect = lower value 1.01 | locus YJL164C, strain tpk1, stronger effect = lower value 1 | locus YJL166W, strain qcr8, stronger effect = lower value 1.04 | locus YJL168C, strain set2, stronger effect = lower value 1.01 | locus YJL187C, strain SWE1 (second series), stronger effect = lower value 1.01 | locus YJR043C, strain POL32, stronger effect = lower value 1.01
